Source: the OligoGym collection
Note: reference of the scale not given here.

Each sequence was assayed against DUSP3 (assay: pooled miR-30 sensor sort-seq; sequence = guide strand). Conditions: shRNA.
TAGTTTCTGCAGCTTGGGGATG showed a sensor-assay potency score (higher = more potent) of -1.37. With TAGAAGTTGGCATTGGTGTTGA the sensor-assay potency score (higher = more potent) was 0.772. For AGACTTGACGTCCATCTTCTGC, the sensor-assay potency score (higher = more potent) was -1.63. Sequence TTCAGCACATGGGTGATGCCTA has a sensor-assay potency score (higher = more potent) of -0.601. TAGGCGATAACTAGCGTTGGGG showed a sensor-assay potency score (higher = more potent) of -0.821. ATTCTTTTGAGCCAAAGCCTGG was tested, and the sensor-assay potency score (higher = more potent) was -1.5. TTGACGTCCATCTTCTGCCGCA gave a sensor-assay potency score (higher = more potent) of -0.0981. TGAGGTTGAACTCCTGTGTGTC gave a sensor-assay potency score (higher = more potent) of 0.0433. TTGGGGAGCGGCTATAACCTTC was tested, and the sensor-assay potency score (higher = more potent) was -1.39.

The sequences below were run against DUSP5 in the same assay as above. Conditions: shRNA.
With TTAAAAACAAAAATCACAGTTG the sensor-assay potency score (higher = more potent) was 0.309. With TGTAGCTGACATTTACCACTGG the sensor-assay potency score (higher = more potent) was 0.536. In the case of TTGAGTGGGTAGGCACCGGTGC, the sensor-assay potency score (higher = more potent) is reported as -0.999. In the case of TATTGCTTCTTGAAAGTGGGAG, the sensor-assay potency score (higher = more potent) is reported as 0.394. For TTGAGGAAGTAGACCCGCGGGC, the sensor-assay potency score (higher = more potent) was -0.647. TTTGAGGAAGTAGACCCGCGGG was tested, and the sensor-assay potency score (higher = more potent) was -0.969. For TCCATTTGTAGTGTAGGTGGGT, the sensor-assay potency score (higher = more potent) was -0.0708. For TAGAAAGTCTCATATCCCCCTT, the sensor-assay potency score (higher = more potent) was -0.306. TAGCGCGCCGACACCGCGCCGC was tested, and the sensor-assay potency score (higher = more potent) was -0.777. TTGACGTTGAGCGAGCCGCGCA gave a sensor-assay potency score (higher = more potent) of -0.861. With TTTACATCCACGCAACACTCAG the sensor-assay potency score (higher = more potent) was -1.07. Sequence ATGCATGGTAGGCACTTCCAAG has a sensor-assay potency score (higher = more potent) of -1.82. TCCTCTCGCAGCTTCTGCCAGT gave a sensor-assay potency score (higher = more potent) of -1.18. With TTACATCCACGCAACACTCAGG the sensor-assay potency score (higher = more potent) was -0.32. For ATTCCGAGTAGAAAGTCTCATA, the sensor-assay potency score (higher = more potent) was -1.1. With TCTCACTCTCAATCTTCTCTTG the sensor-assay potency score (higher = more potent) was -0.536. Work on TAGCTGACATTTACCACTGGTT yielded a sensor-assay potency score (higher = more potent) of -0.934. In the case of TTGGCGAGGAACTCGCACTTGG, the sensor-assay potency score (higher = more potent) is reported as -0.725. Work on TTCATAAGGTAAGCCATGCAGA yielded a sensor-assay potency score (higher = more potent) of -0.386. Work on TTCTGCTGAGCTCTGAGACTGT yielded a sensor-assay potency score (higher = more potent) of -0.115. For TTGTAGTGTAGGTGGGTCGCGC, the sensor-assay potency score (higher = more potent) was -0.607. TTCCCTGACACAGTCAATGAAG was tested, and the sensor-assay potency score (higher = more potent) was -1.14. TACAGTAGTCAGCACATGCTGT was tested, and the sensor-assay potency score (higher = more potent) was -0.0745. In the case of TAGTGTAGGTGGGTCGCGCAGG, the sensor-assay potency score (higher = more potent) is reported as -0.939.

The sequences below were run against EAPP in the same assay as above. Conditions: shRNA.
In the case of TTCCACATCTGTCTCTGCCTTC, the sensor-assay potency score (higher = more potent) is reported as 0.205. Sequence TAATTCAGCTTCCATCTCCTTT has a sensor-assay potency score (higher = more potent) of -0.368. TTCATTACAAACATTGCTCTAT showed a sensor-assay potency score (higher = more potent) of 0.525. TTTCTTCCACATCTGTCTCTGC showed a sensor-assay potency score (higher = more potent) of -0.196. Work on TATATATCATCGTAGTACCTTG yielded a sensor-assay potency score (higher = more potent) of -0.621. TATATCTTAGAACCTCCTCTTT showed a sensor-assay potency score (higher = more potent) of -0.803. With TTGGTCACCTGTACTGCTCTGT the sensor-assay potency score (higher = more potent) was 0.00284.
